# Assay results: PubChem BioAssay (NCATS)
# Results filed as inconclusive are left out. Where a call stands in place of a potency, no number is given. Active and inactive are the calls of the source. Calls follow the shape of the dose curve; as a rule, active = well fitted curve in the direction sought with a large enough effect; inconclusive = small, poorly fitted or top-dose-only effect, or another doubt; inactive = no such curve, though single readings can be large; an effect the other way counts as inactive or inconclusive.
# Tested on: Zika virus NS2B-NS3 protease (linked construct)
# Test: Primary screen NINDS Rhodamine qHTS for Zika virus inhibitors (AID 1347160); also: nearly all actives have a fitted effect of over 55% in size
# Conditions: purified NS2B-NS3 protease, Rhodamine110 substrate fluorescence; series mostly up to 57.1 µM
# In short: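 Rhodamine110-peptide cleavage (1.5 µM substrate) by 25 nM linked NS2B-NS3 enzyme at pH 8.0 (Tris, Tween 20), after 15 min RT preincubation with compounds; 15-min fluorescence change normalized to controls and Hill-fitted.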
SMILES,Potency,outcome,"activity change, negative = inhibition"
Cc1cn2c(-c3cn[nH]c3)cnc2c(Nc2ccc(C(=O)N3CCNCC3)cc2F)n1,inactive,,
CCCCCN(CCC12CC3CC(CC(C3)C1)C2)C(=O)NCCCc1ccncc1,inactive,,
CC(C)(O)CCc1ccc(OCc2cc(-c3cccc(OC(F)F)c3)c3ncccc3c2)cc1,inactive,,
COc1c(OCCCN2CCOCC2)ccc2c3n(c(=NC(=O)c4cnc(N)nc4)nc12)CCN3,,inactive [at 10.7 µM],
COc1cc2c(Oc3ccc(-c4cnc(Nc5ccc(F)cc5)n(C)c4=O)cc3F)ccnc2cc1OCCCN1CCOCC1,inactive,,
CN(C1CCc2c(c3ccccc3n2CC(=O)O)C1)S(=O)(=O)c1ccc(F)cc1 (centres undefined),inactive,,
CC(=O)c1c(C)c2cnc(Nc3ccc(N4CCNCC4)cn3)nc2n(C2CCCC2)c1=O,,,8.21% [at 4.91 µM] (inactive)
COc1ccc(C(=O)CC2(O)C(=O)Nc3c(Cl)ccc(Cl)c32)cc1 (centres undefined),inactive,,
Cc1cnc(-c2cnc(NCCNc3ccc(C#N)cn3)nc2-c2ccc(Cl)cc2Cl)[nH]1,inactive,,
Cc1nc(N)ncc1-c1nc(N2CCOCC2)c2sc(C(C)(C)O)cc2n1,inactive,,
COC(=O)c1ccc2c(C(=Nc3ccc(N(C)C(=O)CN4CCN(C)CC4)cc3)c3ccccc3)c(O)[nH]c2c1,inactive,,
O=C(c1cncc(Br)c1)N1CCC(N2CCCC2)CC1,inactive,,
CC(C)CC(=O)Nc1n[nH]c2c1CN(C(=O)C1CCN(C)CC1)C2(C)C,inactive,,
COc1cc2c(Nc3ccc(NC(=O)c4ccccc4)cc3)ncnc2cc1OCCCN1CCOCC1,inactive,,
Nc1nccc(Oc2ccc(NC(=O)c3c[nH]cc(-c4ccc(F)cc4)c3=O)cc2F)c1Cl,inactive,,
CS(=O)(=O)c1ccc(-c2cnc(N)c(C(=O)Nc3ccccc3)n2)cc1,inactive,,
COc1ccc(OC)c(-c2nnc3ccc(-c4ccc(OC)c(O[C@@H]5CCOC5)c4)nn23)c1,inactive,,

SMILES,Potency,outcome,"activity change, negative = inhibition"
CC1(O)CC(c2nc(-c3ccc4ccc(-c5ccccc5)nc4c3)c3c(N)nccn23)C1 (centres undefined),inactive,,
OCc1ccc(-c2ccc(-c3ccc(CO)s3)o2)s1,inactive,,
O=C(CCCCCCNC(=O)c1cnc(N(c2ccccc2)c2ccccc2)nc1)NO,inactive,,
Cc1c(Cn2c(C)nc3c(C(=O)O)cc(N4CCOCC4)cc32)cccc1C(F)(F)F,inactive,,
Cc1nc(Nc2n[nH]c3c2CN(C(=O)N[C@H](CN(C)C)c2ccccc2)C3(C)C)c2sccc2n1,inactive,,
O=C(Nc1nc2cccc(-c3ccc(CN4CCS(=O)(=O)CC4)cc3)n2n1)C1CC1,inactive,,
C#Cc1cccc(Nc2ncnc3cc(OC)c(OCCCCCCC(=O)NO)cc23)c1,inactive,,
CC(C)Nc1cc(C(F)(F)F)cc2nc(NC(=O)c3cccnc3)nn12,inactive,,
O=C(Nc1ncc(-c2cc(C(F)F)nn2-c2c(Cl)cccc2Cl)s1)C1CC1,inactive,,
Cc1ccc(C(N)=O)cc1Nc1nccc(-c2cn(C(C)C)c3cnccc23)n1,inactive,,
Cn1c2ccccc2c2c3c(c4c5ccccc5n(CCC#N)c4c21)CNC3=O,inactive,,
Cn1cc(-c2ccncc2)c(-c2ccc(OCc3ccc4ccccc4n3)cc2)n1,inactive,,
COc1ccc(-n2nc(C(N)=O)c3c2C(=O)N(c2ccc(N4CCCCC4=O)cc2)CC3)cc1,inactive,,
Cc1cc(Nc2ncnc3ccc(-c4ccc(CNCCS(C)(=O)=O)o4)cc23)ccc1Oc1ccn2ncnc2c1,inactive,,
CCOc1ccccc1OCCNC(C)Cc1ccc(OC)c(S(N)(=O)=O)c1 (centres undefined),inactive,,
Cn1cc(-c2[nH]c3cc(NC(=O)[C@H](N)C4CCCCC4)cc4c3c2C=NNC4=O)cn1,inactive,,
COc1cc(C)c(Sc2cnc(NC(=O)c3ccc(CNC(C)C(C)C)cc3)s2)cc1C(=O)N1CCN(C(C)=O)CC1 (centres undefined),inactive,,

# Tested on: not listed separately
# Test: Confirmatory screen NINDS Rhodamine qHTS for Zika virus inhibitors (AID 1347161); also: nearly all actives have a fitted effect of over 60% in size; also: potency is read from the fitted curve at half-maximal effect;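 as to activity change, negative = inhibition: purified Zika NS2B-NS3 protease with linked NS2B cofactor domain and Rhodamine110 peptide substrate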
# Conditions: purified enzyme assay, Rhodamine110 substrate fluorescence, 15 min; series mostly up to 114 µM
# In short: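 Single-chain NS2B-NS3 protease, 25 nM, pH 8.0; compounds preincubated 15 min. Activity: Rhodamine110 release from 1.5 microM substrate over 15 min, room temperature, data fitted to 4-parameter Hill.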
row,SMILES,Potency
1,COc1cc(C(=O)NS(=O)(=O)c2ccccc2C)ccc1Cc1cn(C)c2ccc(NC(=O)OC3CCCC3)cc12,1.56 µM (active)
2,CC(C)c1ccccc1Cc1cc(C(=O)Nc2ccc(S(=O)(=O)c3ccccc3C(C)(C)C)cc2)c(O)c(O)c1O,90.3 µM (active)
3,CCN1CCN(Cc2ccc(-c3cc4c(N[C@H](C)c5ccccc5)ncnc4[nH]3)cc2)CC1,inactive
4,CCN(CC)CCCCNc1ncc2cc(-c3cc(OC)cc(OC)c3)c(NC(=O)NC(C)(C)C)nc2n1,inactive

# Tested on: not listed separately
# Test: Vero cells viability qHTS for Zika virus inhibitors (AID 1347167); also: potency is read from the fitted curve at half-maximal effect
# Conditions: cytotoxicity counter-screen (Zika); series mostly up to 45.9 µM
# In short: (§1)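 Luminescent ATP readout (CellTiter Glo) after 30 min at 37 degrees C gives viability; cells in DMEM + 4% FBS were treated 24 to 48 hours with compound, following overnight attachment.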
row,SMILES,Potency
1,COc1cc(C(=O)NS(=O)(=O)c2ccccc2C)ccc1Cc1cn(C)c2ccc(NC(=O)OC3CCCC3)cc12,inactive
2,CC(C)c1ccccc1Cc1cc(C(=O)Nc2ccc(S(=O)(=O)c3ccccc3C(C)(C)C)cc2)c(O)c(O)c1O,inactive
3,CCN1CCN(Cc2ccc(-c3cc4c(N[C@H](C)c5ccccc5)ncnc4[nH]3)cc2)CC1,53.7 µM (active)

# Tested on: not listed separately
# Test: HepG2 cells viability qHTS for Zika virus inhibitors (AID 1347168); also: potency is read from the fitted curve at half-maximal effect
# Conditions: Zika counter-screen; series mostly up to 45.9 µM
# In short: as §1
row,SMILES,Potency
1,COc1cc(C(=O)NS(=O)(=O)c2ccccc2C)ccc1Cc1cn(C)c2ccc(NC(=O)OC3CCCC3)cc12,inactive
2,CC(C)c1ccccc1Cc1cc(C(=O)Nc2ccc(S(=O)(=O)c3ccccc3C(C)(C)C)cc2)c(O)c(O)c1O,inactive
3,CCN1CCN(Cc2ccc(-c3cc4c(N[C@H](C)c5ccccc5)ncnc4[nH]3)cc2)CC1,38 µM (active)
